# Screening results deposited in PubChem BioAssay by National Center for Advancing Translational Sciences (NCATS).
# Compounds with a hit are over-represented: about 3.1% of the library has one in this group of screens.
# Tb PFK block: blocks T. brucei phosphofructokinase; T. brucei PFK, ADP-Glo luminescence; Potency, µM (top dose mostly 57.5 µM), for the others: at the top dose activity, negative = inhibition, usual class: inhibitors; 330,000 compounds, 0.17% hits; AID 485367;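 also: 0% = uninhibited 1x PFK enzyme wells and -100% = no-enzyme wells; nearly all actives have a fitted effect of over 60% in size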
# Target sequence (O15648 whole entry, looked up): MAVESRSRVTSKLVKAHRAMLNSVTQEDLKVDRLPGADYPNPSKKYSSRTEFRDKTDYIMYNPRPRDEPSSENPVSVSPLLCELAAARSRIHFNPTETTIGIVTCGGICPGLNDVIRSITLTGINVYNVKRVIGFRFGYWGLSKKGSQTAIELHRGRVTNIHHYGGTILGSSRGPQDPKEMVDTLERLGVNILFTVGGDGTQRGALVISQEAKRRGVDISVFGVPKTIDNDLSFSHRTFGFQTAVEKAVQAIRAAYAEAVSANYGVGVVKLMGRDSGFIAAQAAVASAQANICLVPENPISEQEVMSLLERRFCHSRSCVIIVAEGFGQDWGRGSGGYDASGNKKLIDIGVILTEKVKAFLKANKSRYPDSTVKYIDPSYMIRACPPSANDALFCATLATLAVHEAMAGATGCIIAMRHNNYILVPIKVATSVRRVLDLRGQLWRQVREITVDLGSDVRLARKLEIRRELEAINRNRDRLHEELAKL
#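 Luminescent ADP detection (ADP-Glo, two-step: ATP depletion then ADP-to-ATP conversion for luciferase) reported PFK activity after 45 min room-temperature reaction of 1.25 nM enzyme with 0.5 mM F6P and 0.1 mM ATP at pH 8.0.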
# Pin1 inhibitor: blocks the human prolyl isomerase Pin1; Q13526; Pin1 FP peptide displacement, HiFluor488, 10 min; Potency, µM (highest dose often 115 µM), without a hit: at the top dose activity, negative = inhibition, usual class: inhibitors; 390,000 compounds, 0.009% hits; AID 504891; active = well fitted inhibition curve with a large enough effect in the polarisation, with a control signal flat, not every such curve was filed as active; inconclusive = small, poorly fitted or top-dose-only effect, or effect the other way, or a change in a side signal; inactive = no such curve, though single readings can be large or run the other way; the % refers to the polarisation; also: % is scaled to controls: 0 for no effect and ±100 for the full control effect
# Target sequence (Q13526 whole entry, looked up): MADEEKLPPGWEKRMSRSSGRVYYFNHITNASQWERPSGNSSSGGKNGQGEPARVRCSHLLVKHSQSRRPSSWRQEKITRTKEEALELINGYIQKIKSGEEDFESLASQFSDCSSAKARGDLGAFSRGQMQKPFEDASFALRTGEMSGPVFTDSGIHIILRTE
# TDP1 block: inhibitors of human tyrosyl-DNA phosphodiesterase TDP1; recombinant TDP1, AlphaScreen DNA substrate cleavage; Potency, µM (doses to about 130 µM), for inactives: at the highest dose activity change, negative = inhibition, hits mostly inhibitors; 350,000 compounds, 0.28% hits; also: % is scaled to controls: 0 for no effect and ±100 for the full control effect; nearly all actives have a fitted effect of over 40% in size
#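 Steps: enzyme plus compound, 15 min RT; add biotin/phosphotyrosine-FITC oligonucleotide (15 nM final), react 5 min; add donor/acceptor beads (10 ug/ml final), 10 min; read AlphaScreen. Tdp1 at 1 nM final.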
# VDR inh: blocks the human vitamin D receptor | P11473 | VDR-SRC2-3 peptide fluorescence polarization, 2 h | 400,000 compounds, 0.93% hits | Potency, µM, for inactives: max response, negative = inhibition, usual class: inhibitors; also: % is scaled to controls: 0 for no effect and ±100 for the full control effect
#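 After 23 nl compound addition and a short centrifugation, plates sat for 2 hours at ambient temperature; polarization of fluorescence then indicated loss of VDR binding to peptide SRC2-3.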
# S-ASM inh: blocks human secretory acid sphingomyelinase; P17405; placental ASM, HMU-PC fluorogenic substrate, 60 min; Potency, µM (doses to about 57.5 µM), inactives show at the top dose activity change, negative = inhibition, usual class: inhibitors; 340,000 compounds, 0.006% hits; AID 504937
#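 Human placenta-derived ASM preincubated with compound 10 min at room temperature, then reacted with 9 uM (final) fluorogenic HMU-PC substrate for 60 min at 37 C. Stop solution raises pH to 10; fluorescence read at Ex 386/Em 447 nm.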
# PLK1 PBD block: inhibitors of human PLK1 polo-box domain binding | AID 720504 | 360,000 compounds, 2.8% hits | Plk1 PBD binding of FITC phosphopeptide, fluorescence polarization | Potency, µM, for inactives: max response, negative = inhibition, hits mostly inhibitors | P53350; also: series mostly up to about 57 µM; % is scaled to controls: 0 for no effect and ±100 for the full control effect; nearly all actives have a fitted effect of over 65% in size
# VDR inh confirm: inhibits human vitamin D receptor, primary hit validation. VDR-coactivator inhibition assay, qHTS confirmation. 840 compounds, 89% hits. Potency, µM, most hits filed as inhibitors. shares compounds with VDR inh. AID 602199
# VDR FP fluor: confirmation of human VDR-coactivator binding inhibitors, fluorescein label | shares compounds with VDR inh | VDR-coactivator binding, fluorescein fluorescence polarization | Potency, µM (highest dose often 57.1 µM), inactives show at the highest dose activity change, negative = inhibition, hits mostly inhibitors | 840 compounds, 48% hits | AID 602200
# VDR bla: VDR (human) inhibition, cell-based beta-lactamase validation; shares compounds with VDR inh; VDR beta-lactamase reporter cells, FRET ratio; cells co-treated with VDR agonist LG190178; Potency, µM (doses to about 46.1 µM), without a hit: top-dose activity change, negative = inhibition, hits mostly inhibitors; 840 compounds, 23% hits; also: % is scaled to controls: 0 for no effect and ±100 for the full control effect
# VDR viability: cytotoxic in counter-screen for VDR inhibitors | shares compounds with VDR inh | cytotoxicity counter-screen, cell viability, qHTS | Potency, µM (series often up to 48.3 µM), without a hit: at the top dose activity change, negative = cytotoxicity, usual class: cytotoxic | 840 compounds, 18% hits | AID 602204;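 also: plate controls were DMSO for no effect and high-concentration cycloheximide for full effect; nearly all actives have a fitted effect of over 75% in size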
# TbPYK confirm: confirmation of Trypanosoma brucei pyruvate kinase inhibitors | shares compounds with PLK1 PBD block | 890 compounds, 67% hits | recombinant TbPYK, Kinase-Glo ATP luminescence | Potency, µM (series often up to 76.9 µM), without a hit: at the highest dose activity change, negative = inhibition, actives largely listed as inhibitors; also: % is scaled to controls: 0 for no effect and ±100 for the full control effect; nearly all actives have a fitted effect of over 70% in size
# TbPYK orthogonal: TbPYK inhibition, orthogonal confirmation; shares compounds with PLK1 PBD block; recombinant TbPYK, ADP-Glo luminescence, 60 min; Potency, µM (highest dose often 76.9 µM), for the others: top-dose activity change, negative = inhibition, actives largely listed as inhibitors; 890 compounds, 62% hits; also: % is scaled to controls: 0 for no effect and ±100 for the full control effect; nearly all actives have a fitted effect of over 75% in size
# * hit, by the source's call; ? = inconclusive; nt = not tested or not shown; [ ] = dose if it differs, or a comment. Unless noted, calls follow the shape of the dose curve; as a rule, active = well fitted curve in the direction sought with a large enough effect; inconclusive = small, poorly fitted or top-dose-only effect, or another doubt; inactive = no such curve, though single readings can be large; an effect the other way counts as inactive or inconclusive. Potency is read from the fitted curve at half-maximal effect.
SMILES,Tb PFK block,Pin1 inhibitor,TDP1 block,VDR inh,S-ASM inh,PLK1 PBD block,TbPYK confirm,TbPYK orthogonal,others
C=CCN1C(=O)/C(=C/c2cccs2)C(=O)NC1=S,0%,27%,3%,?,0%,5.3µM*,22µM*,35µM*,
C=CCN1C(=O)NC(=O)/C(=C\c2ccc(-c3ccccc3[N+](=O)[O-])o2)C1=O,24%,-3%,-3%,18µM*,-9%,1.5µM*,10µM*,25µM*,
Cc1cc(C)cc(N2C(=O)/C(=C\c3ccc(N4CCN(C)CC4)o3)C(=O)NC2=S)c1,-5%,?,4%,-3%,-13%,119%,nt,nt,
COc1ccc(N2C(=O)/C(=C/c3cccs3)C(=O)NC2=S)cc1,3%,?,-5%,-2%,-3%,2.1µM*,16µM*,25µM*,
COc1ccc(-c2nc(SCC(=O)NC(C)CCc3ccccc3)n[nH]2)cc1 (centres undefined),nt,?,0%,-1%,nt,nt,nt,nt,
ClC(Cl)(Cl)Cl,nt,nt,8%,1%,nt,nt,nt,nt,
O=C1NC(=O)N(c2ccc(Cl)cc2)C(=O)/C1=C/c1coc2ccc(O)cc2c1=O,-12%,40%,nt,?,-2%,7.5µM*,?,?,
COc1cccc(N2C(=O)/C(=C/c3ccc(C)o3)C(=O)NC2=S)c1,-1%,?,nt,?,-7%,2.7µM*,16µM*,28µM*,
NC(=O)c1cc([N+](=O)[O-])cc([N+](=O)[O-])c1,nt,1%,4%,-4%,3%,-16%,nt,nt,
CN1C(=O)C(=Cc2ccccc2OS(=O)(=O)c2ccccc2)C(=O)N(C)C1=O,10%,-6%,-4%,25µM*,-2%,5.3µM*,20µM*,?,VDR inh confirm=27*;VDR FP fluor=11µM*;VDR bla=20%;VDR viability=-13%
O=C(O)c1cccc(Cl)c1,nt,nt,6%,nt,nt,nt,nt,nt,
CC1C(=O)OC2C(O)C34C5OC(=O)[C@@]3(OC3OC(=O)[C@H](O)[C@]34C(C(C)(C)C)C5O)[C@]12O (some centres undefined),nt,nt,7%[56.1 µM],2%,nt,nt,nt,nt,
O=C1NC(=O)N(c2ccccc2)C(=O)/C1=C/c1ccoc1,14%,?,-10%,-4%,2%,5.3µM*,?,-28%,
COc1ccc(CN2C(=O)NC(=O)/C(=C/c3ccc([N+](=O)[O-])s3)C2=O)cc1,-1%,?,5%,22µM*,-14%,1.9µM*,18µM*,32µM*,
O=C1NC(=S)NC(=O)C1=Cc1cccn1-c1ccc(O)cc1,?,nt,-8%,25µM*,-6%,2.4µM*,7.1µM*,16µM*,VDR inh confirm=8.4*;VDR FP fluor=?;VDR bla=?;VDR viability=?
CCOP(=O)(OCC)Oc1cc(C)c(N(C)C)c(C)c1,-6%,-5%,0%,-2%,1%,?,nt,nt,
O=[N+]([O-])c1ccc2c3c(cccc13)CC2,nt,nt,14%,nt,nt,nt,nt,nt,
O=C1NC(=O)N(Cc2ccc(F)cc2)C(=O)/C1=C\c1ccc([N+](=O)[O-])s1,-3%,10µM*,4%,?,-9%,2.7µM*,14µM*,16µM*,
COc1ccc(N2C(=O)/C(=C/c3ccc(N(C)C)o3)C(=O)NC2=S)cc1,-2%,?,nt,0%,-6%,106%,?,?,
Cc1ccc(/C=C2\C(=O)NC(=S)N(c3ccc(F)cc3)C2=O)s1,6%,?,-4%,35µM*,4%,1.3µM*,13µM*,?,
O=C1NC(=O)N(c2ccccc2)C(=O)/C1=C/c1coc2ccc(O)cc2c1=O,-11%,-1%,nt,50µM*,-1%,12µM*,22µM*,?,
COC(=O)C(O)(c1c[nH]c2ccccc12)C(F)(F)F (centres undefined),0%,5%,2%,7%,2%,-1%,nt,nt,
FC(Cl)(Cl)Cl,nt,nt,9%,nt,nt,nt,nt,nt,
Cn1c(=O)n(C)c2cc(CNCCc3ccccc3F)ccc21,nt,-5%,-2%,10%,nt,nt,nt,nt,
Cc1ccc(/C=C2\C(=O)NC(=S)N(c3ccc(F)cc3)C2=O)o1,1%,?,nt,-6%,-14%,3.8µM*,16µM*,20µM*,
SMILES,Tb PFK block,Pin1 inhibitor,TDP1 block,VDR inh,S-ASM inh,PLK1 PBD block,TbPYK confirm,TbPYK orthogonal,others
O=C(O)/C=C/C(=O)c1ccc2c(c1)CCc1ccccc1-2,-6%,11%,-3%,3.5µM*,19%,6µM*,13µM*,16µM*,VDR inh confirm=3.8*;VDR FP fluor=?;VDR bla=?;VDR viability=?
O=C(N1CCCCCC1)N1CC1,nt,0%,nt,6%,1%,-9%,nt,nt,
CCOP(=O)(OCC)Oc1ccc2ccc(=O)oc2c1,nt,nt,6%,-3%,nt,nt,nt,nt,
Cc1ccc(OCCOc2cccc(C=C3C(=O)NC(=O)NC3=O)c2)cc1,-1%,?,nt,40µM*,-8%,2.7µM*,?,?,
O=C1NC(=S)N(c2ccccc2)C(=O)/C1=C/c1ccco1,?,?,nt,?,-15%,3µM*,11µM*,16µM*,
CC(C)OC(=O)C(O)(c1ccc(Cl)cc1)c1ccc(Cl)cc1,nt,nt,11%,-2%,nt,nt,nt,nt,
CC1CCN2c3nc4ccccn4c(=O)c3CC3(C(=O)N(C)C(=O)N(C)C3=O)C2C1 (centres undefined),-12%,15%,3%,4%,12%,3%,nt,nt,
O=C(O)Cn1cc(/C=C2\C(=O)NC(=O)N(c3ccc(F)cc3)C2=O)c2ccccc21,-5%,nt,-19%,nt,nt,nt,nt,nt,
